Results filed as inconclusive are left out. Activity calls are given as the source filed them. Unless noted, calls come from the whole dose curve; as a rule, active = well fitted inhibition curve with a large enough effect; inconclusive = small, poorly fitted or top-dose-only effect; inactive = flat fitted curve, though single readings scatter.
Experiments:
[1] = qHTS drug screen for cell cycle checkpoint inhibitors in PARPi-resistant BRCA-mutant ovarian cancer cell lines. (AID 1963452; calls by dose curve; note: potency is the fitted concentration of half-maximal effect); settings: PEO1/OlaR viability, CellTiter-Glo luminescence, 96 h; for Z-AUC: stronger effect = lower value
Outline: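 PEO1, PEO4 and PEO1/OlaR ovarian cancer cells, 600 per well, exposed 96 h at 37C to a dilution series. Viability read by CellTiter-Glo luminescence, normalized to DMSO and empty wells; activity summarized as Z-AUC.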

[2] = qHTS profiling for inhibitors of Plasmodium falciparum proliferation (AID 504749); note: potency is the fitted concentration of half-maximal effect;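 for activity, negative = inhibition: 0% = DMSO vehicle and full inhibition = artemisinin control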; for all read-outs here: nearly all actives have a fitted effect of over 60% in size; settings: P. falciparum in erythrocytes, SYBR Green DNA, 72 h; for activity, negative = inhibition: at 28.7 µM (top of the series)
Outline: (§1)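 Readout was DNA-dye fluorescence from lysed cultures, ex 485/em 535 nm. Parasitized red cells had grown 72 h with compound; data scaled between 0.29 uM artemisinin and DMSO wells and corrected using vehicle-only plates.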

[3] = tested on: 3D7; test: as above; settings: P. falciparum in erythrocytes, SYBR Green DNA, 72 h; series mostly up to 28.7 µM
Outline: as §1

[4] = tested on: 7G8; test: as above; settings: P. falciparum in erythrocytes, SYBR Green DNA, 72 h; series mostly up to 28.7 µM
Outline: as §1

[5] = qHTS for identification of novel therapeutic agents for treatment of microphthalmiaassociated transcription factor (MiT) renal cell carcinoma (RCC) (AID 1963991); settings: CellTiter-Glo, 48 h, stronger effect = lower value
Outline: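 Three TFE3-fusion RCC lines (UOK109, UOK124, UOK145), 500 cells/well in complete medium, were treated with MIPE 4.0 compounds for 48 hours at 37 C. Viability was by CellTiter-Glo luminescence, normalized to DMSO (100%) and empty wells (0%); curves fitted over 11 concentrations.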

[6] = tested on: AA1029; test: qHTS profiling for inhibitors of Plasmodium falciparum proliferation (AID 504749); note: nearly all actives have a fitted effect of over 60% in size; note: potency is the fitted concentration of half-maximal effect;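 for activity, negative = inhibition: 0% = DMSO vehicle and full inhibition = artemisinin control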; settings: P. falciparum in erythrocytes, SYBR Green DNA, 72 h; series mostly up to 28.7 µM
Outline: as §1

[7] = tested on: AS120; test: as above; settings: P. falciparum in erythrocytes, SYBR Green DNA, 72 h; series mostly up to 28.7 µM
Outline: as §1

[8] = measured here: PEO1 parental Z-AUC
[9] = TFE3-RCC UOK109 viability, measured here: UOK109 Z-AUC
[10] = TFE3-RCC viability, measured here: UOK124 Z-AUC
[11] = TFE3-RCC viability, measured here: UOK145 Z-AUC

Question: Which results are given for `Clc1ccc(Nc2nnc(Cc3ccncc3)c3ccccc23)cc1`?
Answer: Z-AUC [1]: 0.341 (inactive); Z-AUC [1, 8]: 0.338; Z-AUC ([1]; measured here: PEO4 Z-AUC): 0.325; activity, negative = inhibition ([2]; parasite line A): -16.8% (inactive); activity, negative = inhibition ([2]; parasite line B): -13.7% (inactive); Potency [3]: inactive; Potency [4]: 10 µM (active)

Question: With `CNC(=O)c1ccc(C)c(-n2c(C)cc(OCc3ccc(F)cc3F)c(Br)c2=O)c1` as the molecule, how does the Z-AUC [1] read?
Answer: -0.231 (inactive)

Question: What about the Z-AUC [1, 8] of the same molecule?
Answer: -0.585

Question: And the Z-AUC ([1]; measured here: PEO4 Z-AUC)?
Answer: -0.46

Question: And the z-score [5, 9]?
Answer: 0.451

Question: And the z-score [5, 10]?
Answer: 1.43

Question: What about the z-score [5, 11] of the same molecule?
Answer: 0.519

Question: What does the source list for `CCc1ccc(CCOc2ccc(CC3SC(=O)NC3=O)cc2)nc1` (stereo unspecified)?
Answer: Z-AUC [1]: 0.827 (inactive); Z-AUC [1, 8]: 0.268; Z-AUC ([1]; measured here: PEO4 Z-AUC): 0.973; z-score [5, 9]: 1.53; z-score [5, 10]: 0.584; z-score [5, 11]: 0.551; activity, negative = inhibition ([2]; parasite line A): 8.32% (inactive); activity, negative = inhibition ([2]; parasite line B): 6.57% (inactive); Potency [3]: inactive; Potency [4]: inactive; Potency [6]: inactive; Potency [7]: inactive

Question: Which Z-AUC [1] does the source give for `O=C1CCC(N2C(=O)c3ccccc3C2=O)C(=O)N1` (stereo unspecified) here?
Answer: 0.908 (inactive)

Question: What about the Z-AUC [1, 8] of the same molecule?
Answer: 0.614

Question: What about the Z-AUC ([1]; measured here: PEO4 Z-AUC) of the same molecule?
Answer: 0.388

Question: What about the z-score [5, 9] of the same molecule?
Answer: 0.392

Question: And the z-score [5, 10]?
Answer: -0.79

Question: And the z-score [5, 11]?
Answer: 0.456

Question: And the activity, negative = inhibition ([2]; parasite line A)?
Answer: 3.13% (inactive)

Question: And the Potency [3]?
Answer: inactive

Question: And the Potency [4]?
Answer: inactive

Question: And the Potency [6]?
Answer: inactive

Question: And the Potency [7]?
Answer: inactive

Question: For `Cn1c(=O)c(F)c(Nc2ccc(I)cc2F)c2c(=O)n(C[C@@H](O)CO)cnc21`, which Potency [1] is on record?
Answer: 0.123 µM (active)

Question: And the Z-AUC [1, 8]?
Answer: -1.86

Question: What about the Z-AUC ([1]; measured here: PEO4 Z-AUC) of the same molecule?
Answer: -2.03

Question: Which results are given for `CCn1cc(C(=O)O)c(=O)c2cc(F)c(N3CCNC(C)C3)c(F)c21` (stereo unspecified)?
Answer: Z-AUC [1]: -0.481 (inactive); Z-AUC [1, 8]: -0.703; Z-AUC ([1]; measured here: PEO4 Z-AUC): -0.581; z-score [5, 9]: 0.479; z-score [5, 10]: 0.345; z-score [5, 11]: 0.675

Question: What does the source list for `COc1ccc(CC2=NN3C([C@@H](CCc4ccccc4)[C@@H](C)O)=NC(C)C3C(=O)N2)cc1OC` (stereo partly specified)?
Answer: Z-AUC [1]: -0.34 (inactive); Z-AUC [1, 8]: 0.752; Z-AUC ([1]; measured here: PEO4 Z-AUC): 0.704; z-score [5, 9]: 1.24; z-score [5, 10]: 0.967; z-score [5, 11]: 0.717

Question: What does the source list for `Clc1cccc(Cl)c1NC1=NCCN1`?
Answer: z-score [5, 9]: 0.351; z-score [5, 10]: 0.654; z-score [5, 11]: -0.377; activity, negative = inhibition ([2]; parasite line A): -1.81% (inactive); activity, negative = inhibition ([2]; parasite line B): 0.0653% (inactive); Potency [3]: inactive; Potency [6]: inactive; Potency [7]: inactive

Question: With `CCOC(=O)C1=C[C@]2(CC)CCCN3CCc4c(n1c1ccccc41)[C@@H]32` as the molecule, how does the Potency [4] read?
Answer: 5.01 µM (active)

Question: And the Potency [6]?
Answer: 10 µM (active)

Question: What about the Potency [7] of the same molecule?
Answer: 8.91 µM (active)

Question: What does the source list for `O=C(C=Cc1ccc(/C=C/C(=O)Nc2ccc(C3=NCCN3)cc2)cc1)Nc1ccc(C2=NCCN2)cc1`?
Answer: z-score [5, 9]: 0.251; z-score [5, 10]: 0.767; z-score [5, 11]: 0.309

Question: For `CN1CCN(CCCN2c3ccccc3Sc3ccc(C(F)(F)F)cc32)CC1`, which Potency ([2]; parasite line A) is on record?
Answer: 2.24 µM (active)

Question: And the Potency ([2]; parasite line B)?
Answer: 2 µM (active)

Question: And the Potency [4]?
Answer: 7.94 µM (active)

Question: What about the Potency [6] of the same molecule?
Answer: 3.16 µM (active)

Question: And the Potency [7]?
Answer: 3.16 µM (active)

Question: What does the source list for `N=c1nc(N2CCCCC2)cc(N)n1O`?
Answer: activity, negative = inhibition ([2]; parasite line A): 6.18% (inactive); activity, negative = inhibition ([2]; parasite line B): 18.3% (inactive); Potency [3]: inactive; Potency [4]: inactive; Potency [6]: inactive; Potency [7]: inactive

Reference: PubChem BioAssay (NCATS)
